# Data taken from ChEMBL document CHEMBL4513149, “CO-ADD screening of MMV (CH) - MMV compounds” (2021).
# Entries with a potency or affinity are not part of this list.
# Experiments:
# Klebsiella pneumoniae = conditions: Concentration 20 uM; ASSAY_TEST Inhibition of Bacterial Growth; detection method Absorption (OD600); MEDIA CAMHB; plate type 384well; NBS; CORNING #3640; time 18 hr
# Candida albicans = conditions: 20 µM
# Cryptococcus neoformans = conditions: Concentration 20 uM; ASSAY_TEST Inhibition of Fungal Growth; detection method Resazurin; Absorption (OD600-OD570); plate type 384well; NBS; CORNING #3640
smiles,measurement,setting,value
Cc1ccccc1CN1CCC(O)(c2ccc(Cl)c(C(F)(F)F)c2)CC1,Inhibition,Klebsiella pneumoniae,11.69%
same,Inhibition,Candida albicans,3.22%
same,Inhibition,Cryptococcus neoformans,-6.41%
CCOc1ccc(-c2nc(NC(=O)CS(=O)(=O)c3ccccc3)sc2C)cc1,Inhibition,Klebsiella pneumoniae,8.83%
same,Inhibition,Candida albicans,3.16%
same,Inhibition,Cryptococcus neoformans,-9.26%
Cl.Cn1ccnc1CNCCS(=O)(=O)c1cccc(Nc2ccc(-c3cccc(F)c3)cn2)c1,Inhibition,Klebsiella pneumoniae,13.22%
same,Inhibition,Candida albicans,4.46%
same,Inhibition,Cryptococcus neoformans,-9.08%
Nc1ncnc2c1ncn2C[C@@H](O)[C@@H](O)C(=O)O [ERITADENINE],Inhibition,Klebsiella pneumoniae,17.23%
same,Inhibition,Candida albicans,3.88%
same,Inhibition,Cryptococcus neoformans,-6.54%
CNc1nnc(Sc2cnn(-c3ccccc3)c(=O)c2Cl)s1,Inhibition,Klebsiella pneumoniae,0.48%
same,Inhibition,Candida albicans,4.99%
same,Inhibition,Cryptococcus neoformans,-9.44%
CNC1C(OC2C(OC3C(O)C(O)C(NC(=N)N)C(O)C3NC(=N)N)OC(C)C2(O)C=O)OC(CO)C(O)C1O.CNC1C(OC2C(OC3C(O)C(O)C(NC(=N)N)C(O)C3NC(=N)N)OC(C)C2(O)C=O)OC(CO)C(O)C1O.O=S(=O)(O)O.O=S(=O)(O)O.O=S(=O)(O)O (centres undefined),Inhibition,Klebsiella pneumoniae,-10.2%
same,Inhibition,Candida albicans,2.09%
same,Inhibition,Cryptococcus neoformans,-8.51%
CCc1ccc(S(=O)(=O)Nc2cc(CN3CCN(CCC(C)C)CC3)ccc2C)cc1,Inhibition,Klebsiella pneumoniae,18.36%
same,Inhibition,Candida albicans,4.16%
same,Inhibition,Cryptococcus neoformans,-6.26%
COc1ccc(-c2nc(-c3cccc(NC(=O)Cc4ccc(F)cc4)c3)no2)cc1OC,Inhibition,Klebsiella pneumoniae,13.72%
same,Inhibition,Candida albicans,23%
same,Inhibition,Cryptococcus neoformans,-5.03%
COc1ccc(-c2onc(C(F)(F)F)c2-c2ccc(Cl)cc2)c(O)c1,Inhibition,Klebsiella pneumoniae,9.85%
same,Inhibition,Candida albicans,2.64%
same,Inhibition,Cryptococcus neoformans,8.78%
CCOc1ccc(-c2nc(CNCCc3ccc(F)cc3)cs2)cc1,Inhibition,Klebsiella pneumoniae,12.06%
same,Inhibition,Candida albicans,7.53%
same,Inhibition,Cryptococcus neoformans,-5.87%
O=C(OCc1ccccc1)N1CCC(c2cc(-c3ccncc3)c(-c3ccc(F)cc3)[nH]2)CC1,Inhibition,Klebsiella pneumoniae,6.24%
same,Inhibition,Candida albicans,3.85%
same,Inhibition,Cryptococcus neoformans,-11.48%
N#CCN(CCCCN1CCN(c2ccc(F)cc2)CC1)C(=O)OCc1ccccc1,Inhibition,Klebsiella pneumoniae,11.82%
same,Inhibition,Candida albicans,2.42%
same,Inhibition,Cryptococcus neoformans,-5.61%
CCOc1ccccc1NC(C)C(=O)Nc1cc(C(F)(F)F)ccc1N1CCOCC1 (centres undefined),Inhibition,Klebsiella pneumoniae,14.66%
same,Inhibition,Candida albicans,4.33%
same,Inhibition,Cryptococcus neoformans,-7.7%
O=C(NCCc1ccn(-c2ccccc2)n1)C1CCCCC1,Inhibition,Klebsiella pneumoniae,6.33%
same,Inhibition,Candida albicans,3.92%
same,Inhibition,Cryptococcus neoformans,-9.22%
CS(=O)(=O)N1CCC(Cn2nc(Cc3cccc4ccccc34)c3c(N)ncnc32)CC1,Inhibition,Klebsiella pneumoniae,11.77%
same,Inhibition,Candida albicans,2.39%
same,Inhibition,Cryptococcus neoformans,-6.98%
O=C(C1CCN(c2nnc(-n3cccc3)s2)CC1)N1CCC(Cc2ccccc2)CC1,Inhibition,Klebsiella pneumoniae,11.79%
same,Inhibition,Candida albicans,4.63%
same,Inhibition,Cryptococcus neoformans,-9.35%
Cc1cc(Cl)ccc1NC(=O)CCc1ccc(S(=O)(=O)NCC(C)C)cc1,Inhibition,Klebsiella pneumoniae,8.81%
same,Inhibition,Candida albicans,1.81%
same,Inhibition,Cryptococcus neoformans,-9.04%
CC(C)(C)c1cc(C(=O)N2CCN(c3nccnc3C#N)CC2)n(Cc2ccccc2)n1,Inhibition,Klebsiella pneumoniae,14.9%
same,Inhibition,Candida albicans,6.36%
same,Inhibition,Cryptococcus neoformans,1.25%
Nc1ncnc2c1c(-c1cnc3ccccc3c1)nn2CC1CCNCC1,Inhibition,Klebsiella pneumoniae,4.12%
same,Inhibition,Candida albicans,2.53%
same,Inhibition,Cryptococcus neoformans,-1.76%
COc1cccc2c(C)nc(N=C(N)N)nc12.O=C(O)C(F)(F)F.O=C(O)C(F)(F)F,Inhibition,Klebsiella pneumoniae,9.38%
same,Inhibition,Candida albicans,2.56%
same,Inhibition,Cryptococcus neoformans,-13.06%
NCCC(O)C(=O)N[C@@H]1C[C@H](N)[C@@H](OC2O[C@H](CN)[C@@H](O)[C@H](O)[C@H]2O)[C@H](O)C1OC1O[C@H](CO)[C@@H](O)[C@H](N)[C@H]1O.O=S(=O)(O)O.O=S(=O)(O)O (some centres undefined),Inhibition,Klebsiella pneumoniae,11.78%
same,Inhibition,Candida albicans,2.46%
same,Inhibition,Cryptococcus neoformans,-2.57%
Cc1noc(C)c1COc1cccc(C(=O)N=c2[nH]cccc2C)c1,Inhibition,Klebsiella pneumoniae,14.67%
same,Inhibition,Candida albicans,1.92%
same,Inhibition,Cryptococcus neoformans,-9.25%
COc1ccccc1OCCCCn1c(C2CC2)nc2ccccc21,Inhibition,Klebsiella pneumoniae,10.24%
same,Inhibition,Candida albicans,1.96%
same,Inhibition,Cryptococcus neoformans,-4.4%
Cc1ccc2[nH]c(C3CCCNC3)c(-c3ccncc3)c2c1.Cl.Cl (centres undefined),Inhibition,Klebsiella pneumoniae,-25.08%
same,Inhibition,Candida albicans,4.63%
same,Inhibition,Cryptococcus neoformans,1.08%
O=C(Nc1ccnc(-c2cccnc2)n1)c1cc(C(F)(F)F)cc(C(F)(F)F)c1,Inhibition,Klebsiella pneumoniae,14.57%
same,Inhibition,Candida albicans,1.91%
same,Inhibition,Cryptococcus neoformans,-5.46%
Cc1nnc(NCc2cccc(Cl)c2)c2ccccc12,Inhibition,Klebsiella pneumoniae,13.85%
same,Inhibition,Candida albicans,3.34%
same,Inhibition,Cryptococcus neoformans,-11.95%
Cc1cccc(-c2nc(Nc3ccncn3)c3sccc3n2)n1,Inhibition,Klebsiella pneumoniae,15.76%
same,Inhibition,Candida albicans,3.59%
same,Inhibition,Cryptococcus neoformans,61.44%
CCOc1ccc(OCC(=O)Nc2cc(C)cc(C)c2)cc1,Inhibition,Klebsiella pneumoniae,6.85%
same,Inhibition,Candida albicans,9.23%
same,Inhibition,Cryptococcus neoformans,-6.41%
